Experimental findings from ChEMBL document CHEMBL4513216, “Probing the Open Global Health Chemical Diversity Library for Multistage-Active Starting Points for Next-Generation Antimalarials” (ACS Infect Dis, 2020) are described below.

SMILES strings stand for the structures. Screen size: about 69,000 compounds; about 8,600 (12%) showed an effect of 50% or more. The sample holds strong results, similar compounds and a random draw of the others, so the mix is not that of the screen.

This test deals with Plasmodium berghei. The test can be described thus: Screen against P. berghei liver stage (PbLuc), transformed with Luciferase, at 10uM. The note with it: tested at 10 uM. Type of test: functional, HepG2.
Consider `COc1ccccc1CN1CCC(Cc2cnc(CN(C)C)cn2)CC1`, for which the INHIBITION came out at 8.12%.
As to `CCN(Cc1ccc2c(c1)OCO2)S(=O)(=O)N(C)C(C)C`, the INHIBITION is reported as -4.16%.
In the case of `Cc1nc(C)n(CC2CN(Cc3nc4ccccc4n3C)CCO2)n1` (centres undefined), the INHIBITION turned out to be 22.3%.
Regarding `Cc1cccc2sc(NC(=O)CN3CCCC4(CC3)CNC(=O)O4)nc12` (centres undefined), the INHIBITION amounted to 38.7%.
As to `CCC(NC(=O)c1cc(OC)c2c(c1)OCCO2)c1cccs1` (centres undefined), the INHIBITION was determined as 24.3%.
In the case of `Cc1cc(-c2ccccc2C(=O)O)nc(C2CCCN2S(C)(=O)=O)n1` (centres undefined), the INHIBITION came out at 12.8%.
Turning to `C[C@]1(O)CN(Cc2ccc(C(=O)O)cc2)CC[C@@H]1Oc1cccc(F)c1`, the INHIBITION is given as 15.9%.
Regarding `CCn1cc(-c2cc(-c3cc(CC(=O)O)cs3)nc(N)c2C#N)c(C)n1`, the INHIBITION was 37.6%.
Turning to `COCc1noc(Cn2c(C)cc(C(F)(F)F)cc2=O)n1`, the INHIBITION is 41.2%.
Take `N#Cc1nccnc1NC1CCN(c2ccccc2OC(F)F)C1` (centres undefined): the INHIBITION is recorded as 36.5%.
Regarding `Cc1cnc(C(=O)N2C[C@H]3CN(Cc4nccs4)C[C@H]3C2)cn1`, the INHIBITION is 81.5%.
Regarding `CC(C)N1CCN(C(=O)Nc2cnc3c(cnn3C(C)C)c2)CC1`, the INHIBITION is recorded as 27.6%.
In the case of `NC(=O)c1ccc(NC(=O)Cn2cc(-c3ccccc3)ncc2=O)cc1` it was 26.8%; in that of `C1CC(c2noc(C3CC3)n2)CN(Cc2noc(C3CC3)n2)C1` (centres undefined), 17.8%; in that of `COc1cc(CNC(C)Cn2cccn2)cc(OC)c1OC` (centres undefined), 36.4%.
Consider `Cc1cccc(-n2ncc3c2CCCC3NCc2cnn(C)c2C)c1C` (centres undefined), for which the INHIBITION is 33.4%.
As for `Cc1cccc(CN2CCC3(CCCN(C(=O)NC(C)C)C3)C2=O)n1` (centres undefined), the INHIBITION worked out at 8.67%.
In the case of `Cc1cc(C(=O)N(C)C)c2c(Br)cccc2n1`, the INHIBITION is on record as 40.7%.
Take `Cc1cccc2nc(CN3CCC(N4CCN(C)C4=O)CC3)cn12`: the INHIBITION was -54.1%.
On to `Cc1nnc(CN(C)C2CCN(CCc3cccs3)C2)n1C` (centres undefined), for which the INHIBITION was determined as 21.8%.
Consider `CCS(=O)(=O)N1CCc2ccc(NC(=O)Nc3cccc(F)c3)cc21`, for which the INHIBITION was determined as 91.4%.
Turning to `Cc1nc(Nc2cnccn2)cc(C2CCCN2C2CCOCC2)n1` (centres undefined), the INHIBITION is listed as 25.6%.
In the case of `CCOCCn1c(=O)[nH]c2cc(C(=O)N(C)CCc3cn[nH]c3)ccc21`, the INHIBITION stood at 50.1%.
`c1cnn(CC2CN(c3ncnc4ccsc34)CCO2)c1` (centres undefined): the INHIBITION is reported as 62.4%.
In the case of `CCOc1cc2c(cc1CN1CCC3(CC1)CNC(=O)C3)CCC2` it was 39.4%.
For `Cc1cccc(OC2CCN(C(=O)NCCn3ccnc3)CC2)c1C`, the INHIBITION is on record as -4.13%.
In the case of `CCc1nc(C2CCCN(C(=O)c3c(C)noc3C)C2)no1` (centres undefined) it was 45.1%; in that of `O=C(O)C1(n2ccc(-c3ccco3)n2)CCN(Cc2cccnc2)CC1`, 1.48%; in that of `COCC(=O)N1CCC2(CC1)CC(OC)CO2` (centres undefined), 70.4%.
As to `COCCCNC(=O)Cn1c(-c2cccc(Cl)c2)nc(C)cc1=O`, the INHIBITION was determined as 14.6%.
In the case of `CCCS(=O)(=O)NCc1cccnc1Oc1ccc(C)c(F)c1F` it was 50.3%.
In the case of `COc1nccnc1N1CCC(C(=O)O)(n2ccc(C(C)(C)C)n2)CC1` it was 53.8%; in that of `N#CCSCC(=O)NCC1CCCCC1`, 18.6%; in that of `O=C(NCCCn1cccn1)c1nc2ccccc2[nH]1`, 15.7%.
For the molecule `CC1CCCCN1C(=O)c1coc(COc2cccc3cnccc23)n1` (centres undefined), the INHIBITION was determined as 68.4%.
For `COCCSCC(=O)NC1(c2cccc(Br)c2)CC1`, the INHIBITION worked out at 54.4%.
Regarding `Cc1cnc(CN2CC=C(c3c[nH]c4ncccc34)CC2)o1`, the INHIBITION turned out to be 44.9%.
Take `CN1CCC2(COCc3cnc(-c4ccccc4)nc32)C1` (centres undefined): the INHIBITION came to -6.97%.
Regarding `O=S(=O)(CCOc1ccc(F)cc1)Nc1cnn(CC(F)F)c1`, the INHIBITION came to -6.85%.
`CC(C)c1nc(CN(C)C2CCCN(c3cccnn3)C2)no1` (centres undefined): the INHIBITION is 18.2%.
Turning to `Cc1cc(NCCNc2ncccc2C)n2nc(C)cc2n1`, the INHIBITION was 16%.
For the molecule `C[C@@H]1CN(C(=O)C2CCS(=O)(=O)CC2)C[C@]1(C)O`, the INHIBITION came out at -7.81%.
Consider `Cc1nc(CC(=O)N2CCc3nc(-c4cnccn4)nc(O)c3C2)cs1`, for which the INHIBITION was found to be 59.3%.
For `Cc1cc(C(=O)N(C)Cc2ccn[nH]2)c(NC(=O)C(C)(C)C)s1`, the INHIBITION was determined as 51.3%.
For `C1CCC(NCCN2CCOCC2)C1`, the INHIBITION worked out at 5.41%.
`CCn1nc(C)cc1S(=O)(=O)N1CCC2(CCCN(C(C)C)C2=O)C1` (centres undefined): the INHIBITION is recorded as 58.6%.
Regarding `COc1cc(C(=O)NS(=O)(=O)c2cccc(C#N)c2)cc(OC)c1C`, the INHIBITION came out at 22.3%.
Consider `CC1N(CC2CC2)C(=O)COC12CCN(Cc1nccs1)CC2` (centres undefined), for which the INHIBITION is 31.8%.
As to `CCCn1c(NC(=O)CNC(=O)OCC)nc2ccccc21`, the INHIBITION was -3.74%.
`COCCN(C)C(C(=O)O)c1ccc(C)c(C)c1` (centres undefined): the INHIBITION worked out at 19.4%.
On to `Cn1ccnc1CN1CCC2(CC1)CN(Cc1ccccc1)C(=O)CO2`, for which the INHIBITION is given as 33%.
In the case of `CCn1c(Cn2cncn2)nnc1C1CCN(C2CCNCC2)CC1` it was -3.51%; in that of `Cc1cnc(N2CCC3(CC2)COCCN(C(C)C)C3)nc1`, 12.2%.
For `CCS(=O)(=O)CC(C)N(C)C(=O)COc1ccccc1C#N` (centres undefined), the INHIBITION is recorded as -29.7%.
